We go through nine compounds from PubChem BioAssay (NCATS).

Test [1] in a line: qHTS Assay for Lipid Storage Modulators (AID 1519; calls by dose curve; as to activity change, negative = inhibition: % is scaled to controls: 0 for no effect and ±100 for the full control effect). The conditions noted are these: Drosophila S3 cells, BODIPY lipid droplet/cell ratio, laser cytometry, cells loaded with oleic acid. Summed up: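 Cells seeded at 5,000 per well were treated with compounds over a concentration series and loaded with oleic acid (400 uM, as added). Lipid droplet fluorescence (488 nm excitation, 500-530 nm channel) was read by laser-scanning cytometry and normalized to 20 uM Triacsin C.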

For test [2], the target named is DNA repair nuclease/redox regulator APEX1 (Homo sapiens) (UniProt P27695). The test can be described thus: qHTS Validation Assay for Inhibitors of the Human Apurinic/apyrimidinic Endonuclease 1 (APE1) (AID 1705;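 also: TAMRA fluorescence gain over two minutes as APE1 cuts a quenched THF abasic duplex; % is scaled to controls: 0 for no effect and ±100 for the full control effect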). The conditions noted are these: purified APE1 endonuclease activity, fluorescence, titration; series mostly up to 57.1 µM. A digest of the protocol:
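Read-out: TAMRA fluorescence (525 nm ex, 598 nm em) from cleavage of a quenched THF abasic-site duplex, 50 nM final; activity taken as intensity change between third and first of three reads 60 s apart.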

The nature of test [3]: Counterscreen for APE1 Inhibitors: Fluorescent Dye Displacement Validation Assay (AID 1707). Also: potency is read from the fitted curve at half-maximal effect.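 As to activity change, negative = inhibition: plate controls were ThO with dsDNA and no compound for no effect and ThO without dsDNA for full effect.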 To be noted: fluorescent dye displacement from DNA; series mostly up to 57.1 µM. Summed up:
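Reaction mixture of 250 nM Thiazole Orange and 50 nM double-stranded abasic-site DNA was dispensed, compounds were pin-transferred, and fluorescence was read at endpoint (480 nm ex, 540 nm em). Reduced fluorescence indicated dye displacement by DNA binding.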
In general terms: A counterscreen serves to expose hits that act by an unwanted route or on another target.

For test [4], the target named is Endonuclease 4 (Escherichia coli (strain K12)) (UniProt P0A6C1). In words: Counterscreen for APE1 Inhibitors: qHTS Validation Assay for Inhibitors of Endonuclease IV (AID 1708). Also: % is scaled to controls: 0 for no effect and ±100 for the full control effect. To be noted: E. coli endonuclease IV, DNA cleavage fluorescence; series mostly up to 57.1 µM. Summed up:
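The reaction buffer contained 50 mM Tris-HCl pH 7.5, 50 mM NaCl, 2 mM MgCl2, 1 mM DTT and 0.01% Tween-20. Incision of a 50 nM fluorophore/quencher THF substrate by 2 nM enzyme was measured kinetically.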

Test [5] in a line: qHTS for differential inhibitors of proliferation of Plasmodium falciparum line 7G8 (AID 1815).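 Also: parasite growth measured after three days of incubation.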 Also: potency is read from the fitted curve at half-maximal effect.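 As to activity change, negative = inhibition: plate controls were vehicle wells for no effect and reference inhibitor wells for full effect.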 The conditions noted are these: Plasmodium falciparum 7G8 proliferation inhibition; series mostly up to 28.7 µM. A general note: qHTS replaces the single test concentration by a dilution series.
Test [6] is described as follows: qHTS for differential inhibitors of proliferation of Plasmodium falciparum line GB4 (AID 1816).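 Also: parasite growth measured after 72 h incubation.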 Also: potency is read from the fitted curve at half-maximal effect.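 As to activity change, negative = inhibition: 0% = vehicle DMSO and -100% = reference inhibitor.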 To be noted: Potency: Plasmodium falciparum GB4 proliferation inhibition; series mostly up to 28.7 µM.
The nature of test [7]: qHTS for differential inhibitors of proliferation of Plasmodium falciparum line 3D7 (AID 1876). Also: potency is read from the fitted curve at half-maximal effect. The conditions noted are these: P. falciparum 3D7 proliferation inhibition; series mostly up to 28.7 µM.
Test [8] is described as follows: qHTS for differential inhibitors of proliferation of Plasmodium falciparum line D10 (AID 1877).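 Also: parasites grown with compound for 72 h before DNA staining.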 Also: potency is read from the fitted curve at half-maximal effect.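 As to activity change, negative = inhibition: plate controls were vehicle wells for no effect and reference inhibitor wells for full effect.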 To be noted: series mostly up to 28.7 µM.
The nature of test [9]: qHTS for differential inhibitors of proliferation of Plasmodium falciparum line Dd2 (AID 1882). Also: nearly all actives have a fitted effect of over 65% in size. Also: potency is read from the fitted curve at half-maximal effect.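 As to activity change, negative = inhibition: compound exposure of 72 h on infected erythrocytes; plate controls were DMSO vehicle for no effect and 0.29 µM artemisinin for full effect.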 To be noted: Potency: Plasmodium falciparum Dd2 proliferation inhibition; series mostly up to 28.7 µM. Summed up: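 RBC culture, 0.3% parasitemia / 2.5% Hct final; cpd added by pin tool in DMSO; 72 h, 37 C, 5% CO2; lysis buffer + SYBR Green I, o/n RT dark; FI 485/535; norm. to artemisinin 0.29 uM and DMSO.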

Test [10] can be described thus: qHTS for differential inhibitors of proliferation of Plasmodium falciparum line W2 (AID 1883).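 Also: parasites grown with compound for 72 h before lysis and staining.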 Also: potency is read from the fitted curve at half-maximal effect.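 As to activity change, negative = inhibition: 0% = vehicle wells and -100% = control inhibitor wells.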 To be noted: Potency: Plasmodium falciparum W2 proliferation inhibition; series mostly up to 28.7 µM.
The nature of test [11]: qHTS for differential inhibitors of proliferation of Plasmodium falciparum line HB3 (AID 1886).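 Also: parasites grown with compound for 72 h before SYBR Green readout.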 Also: potency is read from the fitted curve at half-maximal effect.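 As to activity change, negative = inhibition: plate controls were vehicle for no effect and reference inhibitor for full effect.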 To be noted: Potency: Plasmodium falciparum HB3 proliferation inhibition; series mostly up to 28.7 µM.
The nature of test [12]: qHTS Assay for Modulators of Human Peripheral Myelin Protein 22 (PMP22) Expression/Activity (AID 1967; active = well fitted curve in the direction sought with a large enough effect in the signal ratio; the % refers to the signal ratio;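 also: 0% = untreated cells and 100% end not stated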). The conditions noted are these: Cell-based PMP22 reporter, dual-color luciferase ratio, mouse Pmp22 promoter in mouse Schwann cells; series mostly up to 115 µM. A digest of the protocol:
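Mouse MSC80 Schwann line, Pmp22 promoter–CBG68 reporter, EF-alpha–CBR internal control. 24h compound exposure, 37 °C/5% CO2, DMEM + 10% FBS. Readout: corrected green/red luminescence ratio, normalized to untreated cells; concentration-response curves fitted and classified.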

Test [13] deals with Ferritin light chain (Equus caballus) (UniProt P02791). The test can be described thus: qHTS Validation Assay for Identification of Novel General Anesthetics (AID 2323). Also: % is scaled to controls: 0 for no effect and ±100 for the full control effect. To be noted: horse apoferritin, anesthetic-site fluorescent probe displacement; series mostly up to 76.9 µM. Summed up:
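10 uM horse-spleen apoferritin + 1-AMA (50% saturated, PBS); cpd pin-transferred, 10 min RT. Ex 380/Em 535 nm endpoint. Activity normalized between free 1-AMA and 1-AMA/apoferritin; 4-parameter Hill fit of concentration-response.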

Test [14] deals with ATP-dependent DNA helicase Q1 (Homo sapiens) (UniProt P46063). In words: qHTS Validation Assay for Inhibitors of RecQ-Like Dna Helicase 1 (RECQ1) (AID 2353).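 Also: plate controls were DMSO vehicle for no effect and enzyme-free control for full effect.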 To be noted: recombinant RECQ1 helicase DNA unwinding assay; series mostly up to 25.6 µM. A digest of the protocol:
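RECQ1T1 50 nM; forked duplex (20 bp + 30-nt ss tails) 200 nM, ATP 2 mM final; pH 8.0, 2 mM MgCl2, 2.5 ug/ml poly(dI-dC); 15 min compound preincubation; discontinuous kinetic read over 2 h at RT.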

Test [15] in a line: Cytometric Cell-Based qHTS for Inhibitors of the mTORC1 Signaling Pathway in MEF (Tsc2-/-, p53-/-) Cells (AID 2660).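 Also: percent of cells above a phospho-rpS6 to PI ratio cutoff in each well; plate controls were DMSO for no effect and rapamycin for full effect.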 To be noted: mTORC1 pathway cytometry; series mostly up to 38.3 µM. Summed up: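 Tsc2-/-, p53-/- MEFs (empty vector) exposed to compound 24 h at 37 C, fixed, stained with Alexa-488 anti-phospho-rpS6 Ser235/236 and propidium iodide. Acumen laser scanning; phospho-S6/PI ratio thresholded against 7.5 nM rapamycin, reported as % positive cells.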

Test [16] in a line: High Content Imaging Cell-Based qHTS for Inhibitors of the mTORC1 Signaling Pathway in MEF (Tsc2-/-, p53-/-) Cells (AID 2666).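 Also: percent of cells scored positive for phospho-rpS6 Ser235/236 immunostaining by imaging.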 The conditions noted are these: series mostly up to 38.3 µM. A digest of the protocol:
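Tsc2-/-, p53-/- MEFs (empty-vector stable) grown in DMEM + 10% FBS were exposed to compounds for 24 hrs at 37 degree Celsius, fixed, and stained with Alexa-488 anti-phospho-rpS6 Ser235/236 plus Hoechst. Imaging gave the percentage of positive cells per well.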

Test [17] addresses RecQ-like DNA helicase BLM (Homo sapiens) (UniProt P54132). The test can be described thus: qHTS Validation Assay for Inhibitors of Bloom's syndrome helicase (BLM) (AID 2364).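 Also: plate controls were DMSO vehicle for no effect and enzyme-free control for full effect.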 To be noted: BLM helicase DNA unwinding, fluorescence, in vitro; series mostly up to 57.1 µM. A digest of the protocol: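 Forked 20-bp duplex substrate (200 nM, TAMRA/BHQ-2) plus 2 mM ATP added after 15 min compound preincubation with 50 nM enzyme, pH 8.0, poly(dI-dC) 2.5 ug/ml. Strand separation followed by fluorescence (525/598 nm) over 2 h, normalized to enzyme-free and DMSO controls.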

[18] abbreviates: measured here: cell count channel max response.
[19] abbreviates: measured here: lipid channel max response.

Results filed as inconclusive are left out. Activity calls are given as the source filed them. Unless noted, calls follow the shape of the dose curve; as a rule, active = well fitted curve in the direction sought with a large enough effect; inconclusive = small, poorly fitted or top-dose-only effect, or another doubt; inactive = no such curve, though single readings can be large; an effect the other way counts as inactive or inconclusive.

DNA repair nuclease/redox regulator APEX1 (Homo sapiens), sequence (P27695 whole entry, looked up): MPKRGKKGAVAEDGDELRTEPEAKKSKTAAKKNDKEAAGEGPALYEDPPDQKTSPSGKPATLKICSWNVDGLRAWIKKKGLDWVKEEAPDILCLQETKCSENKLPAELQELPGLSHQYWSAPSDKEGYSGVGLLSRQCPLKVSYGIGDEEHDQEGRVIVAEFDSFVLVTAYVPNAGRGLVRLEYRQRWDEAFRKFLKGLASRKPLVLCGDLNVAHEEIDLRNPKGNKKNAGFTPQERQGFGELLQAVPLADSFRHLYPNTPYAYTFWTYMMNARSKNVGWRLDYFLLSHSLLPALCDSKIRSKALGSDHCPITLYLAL
Ferritin light chain (Equus caballus), sequence (P02791 2-175 limits assumed): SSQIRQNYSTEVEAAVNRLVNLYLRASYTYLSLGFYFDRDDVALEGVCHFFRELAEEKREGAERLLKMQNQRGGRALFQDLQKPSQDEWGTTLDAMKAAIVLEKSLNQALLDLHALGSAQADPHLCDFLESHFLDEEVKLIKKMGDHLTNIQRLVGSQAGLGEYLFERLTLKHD
ATP-dependent DNA helicase Q1 (Homo sapiens), sequence (P46063 whole entry, looked up): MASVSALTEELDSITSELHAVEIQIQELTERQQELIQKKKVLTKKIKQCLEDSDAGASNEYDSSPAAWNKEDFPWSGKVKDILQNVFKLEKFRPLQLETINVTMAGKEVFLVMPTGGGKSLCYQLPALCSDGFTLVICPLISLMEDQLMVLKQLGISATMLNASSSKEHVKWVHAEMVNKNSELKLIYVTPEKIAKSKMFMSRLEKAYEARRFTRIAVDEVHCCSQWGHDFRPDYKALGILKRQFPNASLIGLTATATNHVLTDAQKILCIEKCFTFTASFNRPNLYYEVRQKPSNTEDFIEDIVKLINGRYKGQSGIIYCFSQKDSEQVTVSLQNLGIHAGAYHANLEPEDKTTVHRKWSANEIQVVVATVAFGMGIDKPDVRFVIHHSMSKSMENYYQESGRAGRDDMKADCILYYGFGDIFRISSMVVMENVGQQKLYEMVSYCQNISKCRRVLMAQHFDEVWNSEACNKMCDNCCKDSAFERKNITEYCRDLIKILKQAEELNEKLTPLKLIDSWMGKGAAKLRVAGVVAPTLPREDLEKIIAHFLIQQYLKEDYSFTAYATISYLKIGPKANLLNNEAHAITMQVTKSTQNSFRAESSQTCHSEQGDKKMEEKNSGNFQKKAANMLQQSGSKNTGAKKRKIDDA
RecQ-like DNA helicase BLM (Homo sapiens), sequence (P54132 whole entry, looked up): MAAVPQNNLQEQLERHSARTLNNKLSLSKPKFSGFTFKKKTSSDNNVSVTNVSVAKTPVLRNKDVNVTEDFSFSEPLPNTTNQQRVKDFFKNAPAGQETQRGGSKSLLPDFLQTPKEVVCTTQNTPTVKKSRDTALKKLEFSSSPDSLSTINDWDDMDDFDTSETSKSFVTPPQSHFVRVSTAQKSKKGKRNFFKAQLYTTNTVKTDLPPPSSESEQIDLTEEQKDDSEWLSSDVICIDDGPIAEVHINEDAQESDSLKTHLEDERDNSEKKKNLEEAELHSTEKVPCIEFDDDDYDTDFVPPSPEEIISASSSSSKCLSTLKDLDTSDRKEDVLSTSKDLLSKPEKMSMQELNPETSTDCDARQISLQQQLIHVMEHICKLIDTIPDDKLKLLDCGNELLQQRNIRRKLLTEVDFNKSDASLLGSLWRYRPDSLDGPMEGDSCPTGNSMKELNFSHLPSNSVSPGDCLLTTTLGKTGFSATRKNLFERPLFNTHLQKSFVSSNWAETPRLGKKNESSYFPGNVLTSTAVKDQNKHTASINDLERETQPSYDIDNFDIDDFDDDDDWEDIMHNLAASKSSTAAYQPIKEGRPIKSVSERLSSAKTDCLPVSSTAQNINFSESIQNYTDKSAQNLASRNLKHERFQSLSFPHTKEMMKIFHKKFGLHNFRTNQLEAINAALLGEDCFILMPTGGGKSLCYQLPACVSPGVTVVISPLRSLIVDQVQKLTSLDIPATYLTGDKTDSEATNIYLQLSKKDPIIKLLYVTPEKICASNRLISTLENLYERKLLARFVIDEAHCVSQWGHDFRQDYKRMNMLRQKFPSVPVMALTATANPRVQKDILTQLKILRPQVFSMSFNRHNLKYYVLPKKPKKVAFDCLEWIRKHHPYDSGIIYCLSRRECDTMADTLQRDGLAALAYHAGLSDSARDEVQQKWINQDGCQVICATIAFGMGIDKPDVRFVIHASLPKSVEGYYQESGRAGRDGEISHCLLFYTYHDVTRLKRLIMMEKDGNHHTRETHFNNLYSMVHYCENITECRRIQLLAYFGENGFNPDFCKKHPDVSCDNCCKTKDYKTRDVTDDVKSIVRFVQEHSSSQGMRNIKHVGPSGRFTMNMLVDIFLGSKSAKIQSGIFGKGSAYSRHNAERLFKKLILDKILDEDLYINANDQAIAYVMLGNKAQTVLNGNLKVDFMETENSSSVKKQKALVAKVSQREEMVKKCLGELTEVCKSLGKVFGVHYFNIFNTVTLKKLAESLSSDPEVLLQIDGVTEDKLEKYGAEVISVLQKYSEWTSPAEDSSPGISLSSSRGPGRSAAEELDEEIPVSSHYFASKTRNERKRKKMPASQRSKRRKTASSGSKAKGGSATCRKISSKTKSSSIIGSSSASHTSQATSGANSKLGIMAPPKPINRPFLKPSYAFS

In the case of `Cc1[nH]c2ccc(O)cc2c1CCN`, the activity change, negative = inhibition in test [1] (at 57.5 µM (top of the series)) is -0.216% (inactive). In addition, the max response in test [1] (setting [18]) is -4.56%; in [1] (setting [19]), -4.28%. In addition, the Potency entry in [2], in test [3], in test [4], in [5], in test [6] and in test [7] was “inactive” in each case. The Potency entry in test [8], in [9], in test [10], in [11], in [14] and in [15] was “inactive” in each case. Also, the Potency result in [16] is “inactive”. The outcome in [12] and in test [13] was inactive.
In the case of `C=CCC1(C(C)CCC)C(=O)N=C(S)NC1=O` (configuration not stated), the activity change, negative = inhibition in test [1] (at 57.5 µM (top of the series)) was 5.57% (inactive). Further, the max response came to 14.6% in [1] (setting [18]) and 20.4% in test [1] (setting [19]).
In the same order, the values of `[N-]=[N+]=CC(=O)OCC(N)C(=O)O` (configuration not stated) are 10.5% (inactive), 14.1% and 29.9%.
For `CCC1(C)CC(=O)NC(=O)C1`, the activity change, negative = inhibition in test [1] (at 25.7 µM (top of the series)) was -1.02% (inactive). Besides, the figures for the max response in [1] (setting [18]) and in [1] (setting [19]) were -7.91% and -9.15%, respectively.
For the compound `Clc1ccc(Cl)cc1`, the activity change, negative = inhibition in [1] (at 57.5 µM (top of the series)) is 0.214% (inactive). The figures for the max response in [1] (setting [18]) and in test [1] (setting [19]) were 8.86% and 11.5%, respectively.
On to `CCCN(CCC)CCc1c[nH]c2ccc(C(N)=O)cc12`, for which the activity change, negative = inhibition in test [1] (at 57.5 µM (top of the series)) was 1.01% (inactive). In addition, the figures for the max response in test [1] (setting [18]) and in test [1] (setting [19]) were -28.4% and -33.9%, respectively. For the same compound, the Potency result in [2], in [3], in [4], in test [5], in test [6] and in test [7] was “inactive” throughout. Moreover, the Potency entry in test [8], in test [9], in test [11], in [14], in test [17] and in test [15] was “inactive” throughout. For the same compound, the Potency entry in test [16] was “inactive”. For the same compound, the result in test [13] was inactive.
With `CC(=O)c1c(O)c(C)c(O)c(Cc2c(O)c3c(c(C(=O)/C=C/c4ccccc4)c2O)OC(C)(C)C=C3)c1O`, the activity change, negative = inhibition in test [1] (at 57.5 µM (top of the series)) is 1.99% (inactive). Further, the max response was determined as 24.5% in test [1] (setting [18]) and 25.8% in test [1] (setting [19]). For the same compound, the Potency result in test [2], in test [4], in [15] and in test [16] was “inactive” each time. Moreover, the Potency in [3] was 2.24 µM (active); in test [5], 3.16 µM (active); in test [6], 3.16 µM (active); in test [7], 3.98 µM (active); in test [8], 10 µM (active); in [9], 7.94 µM (active). The Potency in test [10] is 3.55 µM (active); in [11], 5.62 µM (active).
Consider `Oc1ccc2c3c1O[C@H]1c4oc5ccccc5c4C[C@@]4(O)C(C2)N(CC2CC2)CCC314` (some centres not stated), for which the activity change, negative = inhibition in [1] (at 57.5 µM (top of the series)) was 0.729% (inactive). Moreover, the results for the max response in test [1] (setting [18]) and in [1] (setting [19]) were 69% and 72%, respectively. The Potency entry in test [2], in test [3], in test [4], in test [14], in test [17] and in [15] was “inactive” throughout. Also, the Potency entry in test [16] is “inactive”. Moreover, the Potency is 8.91 µM (active) in test [5]; 3.16 µM (active) in [6]; 7.94 µM (active) in test [7]; 12.6 µM (active) in test [8]; 10 µM (active) in test [9]; 3.16 µM (active) in test [10]. In test [11], the Potency is 11.2 µM (active). Besides, the outcome in test [13] was inactive.
For `N[C@@]1(C(=O)O)CC[C@@H](C(=O)O)C1`, the activity change, negative = inhibition in test [1] (at 57.5 µM (top of the series)) is -2.99% (inactive). The max response in test [1] (setting [18]) and in [1] (setting [19]) was -46.9% each time. Also, the Potency entry in [2], in test [3], in test [4], in test [5], in test [6] and in test [7] was “inactive” each time. Also, the Potency entry in test [8], in [9], in test [10], in test [11], in test [14] and in test [16] was “inactive” throughout. Also, the outcome in test [12] and in [13] was inactive.
